Results taken from PubChem BioAssay.
A number with no mark means an inactive call. The source made the active and inactive calls. No stated cut-off is given here; in the data, active means inhibition above about 28%; inactive means the rest.

Test: StAR promoter reporter inhibitors, counter-screen for LRH-1 inverse agonist project, cell-based, luminescence, high throughput (AID 651611)
Conditions: StAR promoter luciferase reporter counterscreen, at 3.6 µM, stronger effect = higher value
With `Cc1cc(-c2nn3c(-c4ccccc4)nnc3s2)c2ccccc2n1` the inhibition was 7.3%. `O=C(CSc1nncc(=O)[nH]1)Nc1cccc([N+](=O)[O-])c1` showed an inhibition of 11.7%. With `COc1ccc(Cc2c(-c3cccc(Cl)c3)nc3cc(C)c(Br)c(C)n23)c(C)c1` the inhibition was 3.35%. For `CCOc1ccc(NC(=O)CN2CCN(C3c4ccccc4-c4ccccc43)CC2)cc1`, the inhibition was 9.85%. `CC(=O)N[C@@H](Cc1c[nH]c2ccccc12)C(=O)OCC(=O)Nc1ccc2c(c1)OCO2` showed an inhibition of -1.82%. Compound `CCN(CC)S(=O)(=O)c1ccc(N2CCCC2)c(NC(=O)c2ccc([N+](=O)[O-])o2)c1` has an inhibition of 19.4%. `COc1cccc(C(=O)N/N=C2/SCC(=O)N2CCc2ccc(OC)c(OC)c2)c1` showed an inhibition of 10.8%. Compound `COc1ccccc1NC(=O)CN1CCN(CC(=O)Nc2ccc3c(c2)OCO3)CC1` has an inhibition of 7.22%. With `CCN1C(=O)c2cccc3c(S(=O)(=O)Nc4ccccc4O)ccc1c23` the inhibition was 38.4% (active). Work on `O=C(CCl)NCCN1C(=O)S/C(=C\c2cccnc2)C1=O` yielded an inhibition of 10.2%. In the case of `COc1ccc(CCNC(=O)c2ccccc2NC(=O)CN2CCN(c3ccccc3O)CC2)cc1`, the inhibition is reported as 33.3% (active). `CC(C)NC(=O)N1Cc2cc(C(=O)NC3CCCCC3)nc(-c3cccc(-c4cccnc4)c3)c2[C@@H]1CCO` showed an inhibition of 27.6%. For `CCC(C)Nc1nc(-c2cccc(OC)c2O)nc2ccccc12` (centres undefined), the inhibition was 30.8% (active). `CC(CCc1ccccc1)NC(=O)COc1ccc(S(=O)(=O)N2CCOCC2)cc1[N+](=O)[O-]` (centres undefined) gave an inhibition of -7.62%.
